In the library only some 4.2% were active in any assay of this set; here they are far more common.
S1P4 antagonist: blocks the human S1P4 receptor; O95977; S1P4-expressing cells, antagonist mode, reporter read-out; inhibition, % at 4.98 µM; actives 0.26% (n = 220,000); in the data active means inhibition above about 29%
Target sequence (O95977 whole entry, looked up): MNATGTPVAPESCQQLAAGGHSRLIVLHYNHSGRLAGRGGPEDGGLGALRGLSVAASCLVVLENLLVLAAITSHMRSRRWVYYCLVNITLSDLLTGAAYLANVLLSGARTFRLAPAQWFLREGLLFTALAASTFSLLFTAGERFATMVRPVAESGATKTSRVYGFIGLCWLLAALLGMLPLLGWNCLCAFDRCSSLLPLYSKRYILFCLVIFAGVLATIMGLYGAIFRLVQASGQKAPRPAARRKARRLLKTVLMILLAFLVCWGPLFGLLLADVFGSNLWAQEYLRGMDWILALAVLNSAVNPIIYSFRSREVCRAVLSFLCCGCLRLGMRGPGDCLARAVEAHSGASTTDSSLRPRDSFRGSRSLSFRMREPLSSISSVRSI
S1P4 ag: activates the human S1P4 receptor; O95977; S1P4-expressing cell line, agonist reporter assay; activation, % at 4.98 µM; actives 0.35% (n = 220,000); AID 1509; in the data active means activation above about 11%
CHOP inhibitor: inhibitors of CHOP induction in ER stress response; CHO-K1 CHOP-promoter luciferase, tunicamycin-induced, 15-18 h; inhibition, % at 10 µM; AID 2732; actives 3.8% (n = 220,000);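 active means compounds that reduced the stress-induced luciferase reporter signal by more than about 70% of percent inhibition, limit read from the data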
Hsp70 activator: transcriptional activators of Hsp70; HeLa Hsp70 promoter luciferase reporter, luminescence; scaled: vehicle 0, proteasome-inhibitor control 100%; activation, % at 10 µM; actives 0.04% (n = 200,000); AID 1203;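 active means activation above the mean across all tested compounds plus 3 SD, cutoff set per campaign, cut at about 5.5% in these data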
CHOP inh conf: confirmation of CHOP induction inhibitors; shares compounds with CHOP inhibitor; CHO-CHOP promoter luciferase reporter, tunicamycin-induced, luminescence; inhibition, % at 10 µM; actives 45% (n = 2,100);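 active means mean of three repeat readings of reporter signal inhibition above a set limit, cut at about 70% in these data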
Hits are given with their value; - = inactive; . = no result given.

SMILES | S1P4 antagonist | S1P4 ag | CHOP inhibitor | Hsp70 activator | CHOP inh conf
CCOC(=O)C1CCN(S(=O)(=O)c2ccc(Cl)nc2)CC1 | - | - | - | . | .
Cn1cnc([N+](=O)[O-])c1Sc1nc2ccccc2[nH]1 | - | - | - | . | .
O=C1C(C2=NC(c3ccccn3)C3C(=O)N(c4ccc(Cl)cc4Cl)C(=O)C23)=C(O)c2ccccc21 (stereo unspecified) | - | - | 104.9 | . | 118.0
O=C(CSc1nc2ccc(Cl)cc2[nH]1)c1c[nH]c2ccccc12 | - | - | 101.1 | - | -
CC[C@@H](C)[C@H](NC(=O)OCc1ccccc1)c1nnc([C@@H](NC(=O)OCc2ccccc2)[C@@H](C)CC)o1 | . | . | - | . | .
C=CCc1cccc(/C=N/NC(=O)c2ccccc2OC)c1O | - | - | - | - | .
O=C(Cn1cnc2ccccc2c1=O)N1CCOCC1 | - | - | - | - | .
CC1(C)NC(=O)N(CCCCOc2ccc3ccccc3c2Cl)C1=O | - | - | - | - | .
COc1cc(/C=N/N=C(\N)c2nonc2N)cc(OC)c1O | - | - | - | . | .
Cc1ccc(C(=O)/C=C\C(=O)c2ccc(C)cc2)cc1 | - | - | 102 | - | -
CCOC(=O)N1CCC(n2c(=S)[nH]c3cc(OCC)c(OCC)cc3c2=O)CC1 | - | - | 101.0 | - | 98.0
COc1ccc(N2CCN(Cc3cc(=O)oc4cc(C)c(Cl)cc34)CC2)cc1 | - | - | 96.1 | - | -
O=[N+]([O-])c1ccccc1-c1cc(-c2ccccc2O)n[nH]1 | - | - | - | - | .
CCOC(=O)c1[nH]c2ccc(Cl)cc2c1-c1ccccc1 | - | - | 97 | - | 120
CCN(CC)S(=O)(=O)c1ccc2c(c1)nc(CCC(=O)Nc1cccc(C(F)(F)F)c1)n2CC | - | - | - | - | .
CCN(CC)CCOc1ccc(/C(=C(/Cl)c2ccccc2)c2ccccc2)cc1 | - | - | 98.6 | - | -
O=C(Nc1nc2ccccc2s1)C1CC(=O)N(c2ccc(Cl)cc2)C1 (stereo unspecified) | - | - | 105 | - | -
CN1c2cccc3cccc(c23)N(C)C1c1cccs1 | - | - | - | - | .
CCOc1ccc(C(=O)Nc2ccccc2N2CCOCC2)cc1 | - | - | - | - | .
Cn1cnc([N+](=O)[O-])c1NC(C)(C)C | - | - | - | - | .
CCOC(=O)c1cc(C(=O)c2cc(Br)ccc2O)coc1=N | - | - | - | - | .
COc1cc(C(=O)O/N=C2\C=CC(=O)C(C)=C2)cc(OC)c1OC | - | - | 107.8 | - | 98.6
O=C(CNC1CCCCCC1)Nc1ccccc1N1CCCCC1 | - | - | 98 | - | 94
Cc1cc(C)nc(/N=c2/ssnc2Cl)c1 | - | - | 96.2 | - | -
CCn1c(C)nc2cc(-c3nc4n(n3)Cc3ccccc3-4)ccc21 | - | - | . | - | 138.5
SMILES | S1P4 antagonist | S1P4 ag | CHOP inhibitor | Hsp70 activator | CHOP inh conf
COc1ccc(-c2csc(NC(=O)/C(N=Nc3ccccc3)=C(\C)O)n2)cc1 | - | - | - | - | .
CC(C)Nc1oc(-c2cccc3ccccc23)nc1C#N | - | - | 100 | - | -
Nn1cc(-c2ccccc2)nc1SCC(=O)NCCc1ccccc1 | - | - | - | - | .
Cc1nn(-c2ccccc2Cl)c(Cl)c1/C=N/Nc1nc2ccccc2s1 | - | - | 96.7 | - | 98.4
O=S(=O)(/N=C(/Sc1ccccc1)c1ccccc1)c1ccccc1 | - | - | 111.8 | - | -
Cc1ccc(NCC(=O)N/N=C\C(Br)=C\c2ccccc2)cc1 | - | - | 110.4 | - | -
O=c1[nH]c(=O)n(C2CCCCCC2)c(O)c1C=NCc1ccc(F)cc1 | - | - | 106.8 | - | -
O=C1NN(c2ccccc2)C(=O)/C1=C/c1cccs1 | - | - | - | - | .
O=c1[nH]c2ccc(S(=O)(=O)N3CCC(Cc4ccccc4)CC3)cc2o1 | - | - | 100 | - | -
CN(C)c1ccc(Sc2nnc(NC(=O)Nc3ccc(Cl)cc3Cl)s2)cc1 | - | - | 99.8 | - | -
Cc1ccc2[nH]c(=O)c3cc(C(=O)NCCN4CCN(C)CC4)sc3c2c1 | - | - | - | - | .
COc1cc(C(=O)Nc2cccc(-c3nc4cc(C)ccc4o3)c2C)cc(OC)c1OC | - | - | 108 | - | -
Cc1nc2c3cc(Cl)ccc3n(CCN3CCOCC3)c2s1 | - | - | - | . | .
O=C(CCl)Nc1ccc(N=Nc2ccccc2)cc1 | - | - | 103 | - | -
O=C(CCl)NCCNC(=O)c1cc(OCC(F)(F)F)ccc1OCC(F)(F)F | - | - | - | - | .
COc1ccc(Cc2nc3ccccc3n2CC(=O)N/N=C/c2ccc(C)cc2O)cc1OC | - | - | 104.2 | - | 103.3
O=C(COC(=O)c1ccc(Cl)nc1)Nc1ncc(Cl)cc1Cl | - | - | - | - | .
O=C(Nc1ccc(Cl)cc1Cl)NC1CCCC1 | - | - | - | - | .
Nc1c(C(=O)Nc2ccccc2)c2nc3ccccc3nc2n1CCCN1CCOCC1 | - | - | 100 | . | -
Cc1ccc2c(c1)c(=O)c1c3n2CCN(C(=O)CCl)C3CC1 (stereo unspecified) | - | - | . | - | -
CCCC(=O)NC(NC(=S)Nc1ccc(S(N)(=O)=O)cc1)C(Cl)(Cl)Cl (stereo unspecified) | - | - | - | - | .
COC(=O)/C(=C(/F)Sc1cc(C)c(O)c(C)c1)C(F)(F)F | - | - | 98 | - | 118
Cc1ccc(-c2nc(NC(=O)CSc3nnnn3-c3ccccc3)ns2)cc1 | - | - | - | - | .
CC(C)(C)c1ccc(NC(=O)Nc2ccc(F)cc2)cc1 | - | - | 102.6 | - | 107.2
Cc1cccc(N2CCN(C(=S)Nc3ccc4nc(N5CCN(C)CC5)cc(C)c4c3)CC2C)c1 (stereo unspecified) | - | - | 106 | - | -
SMILES | S1P4 antagonist | S1P4 ag | CHOP inhibitor | Hsp70 activator | CHOP inh conf
S=C(Nc1ccc(Cl)c(Cl)c1)NC1CCCCC1 | - | - | 103.3 | - | -
Cc1ccc2oc(-c3cccc(NC(=O)Cc4cccs4)c3)nc2c1 | - | - | 98 | - | -
Cc1ccc(S(=O)(=O)N/N=C/c2ccccc2O)cc1[N+](=O)[O-] | - | - | - | - | .
CC(CCc1ccccc1)NC(=O)CN1CCN(Cc2ccccc2)C1=O (stereo unspecified) | - | - | - | - | .
O=C(Oc1ccc2c(-c3ccccc3)cc(=O)oc2c1)c1cccs1 | - | - | - | - | .
Cc1c(-c2cccc(Cl)c2)nc2ccccc2c1C(=O)OC/C(O)=C(\C#N)c1nc2ccccc2[nH]1 | - | - | 105 | - | -
Cc1ccc2oc(-c3cccc(NC(=O)c4cc(-n5cnnc5)ccc4Cl)c3)nc2c1 | - | - | 102 | - | -
CNC(=O)c1nnsc1S(=O)c1ccc(Cl)cc1 (stereo unspecified) | - | - | 107 | - | -
Cc1ccc(C2C(/C=C3/SC(=S)NC3=O)=C(c3cccs3)Oc3ccccc32)cc1 (stereo unspecified) | - | - | 99.1 | - | -
COC(=O)c1cccc(CN2C(=O)SC(Nc3ccccc3)C2=O)c1 (stereo unspecified) | - | - | - | . | .
O=S1(=O)C=C(Sc2nc3cc(Cl)ccc3o2)c2ccccc21 | - | - | . | - | 138.3
Cn1c(=O)oc2cc(S(=O)(=O)N3CCC(C(=O)NCc4ccc(F)cc4)CC3)ccc21 | - | - | - | - | .
CC1CCN(c2nc(-c3ccccc3O)nc3ccccc23)CC1 | - | - | - | - | .
